# Source: PubChem BioAssay AID1159580 (chemical genetic matrix, 2015)
# The whole screen tested about 5,500 compounds, of which about 2,000 (36%) were called active. Inconclusive results (about 18%) are left out. The list shows a part of the results. A number with no mark means an inactive call. No stated cut-off is given here; in the data, active means normalized growth mostly below about 0.91 (no sharp cut-off); inconclusive means no clear call, values can overlap the other calls; inactive means mostly above about 0.92.
# Assay: chemical genetic growth profiling, strain panel (AID 1159580);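 further: tested at 20 µM; growth read once vehicle control cultures reached saturation at 30 °C; 1 = growth at the plate median or of vehicle wells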
# Details: S. cerevisiae deletion strains, growth OD
smiles,measurement,setting,value
CSC(=NS(=O)(=O)c1ccccc1)SC,normalized growth,"locus YAL013W, strain DEP1, stronger effect = lower value",0.985
same,normalized growth,"locus YBR229C, strain ROT2, stronger effect = lower value",0.979
same,normalized growth,"locus YDL101C, strain DUN1, stronger effect = lower value",0.98
same,normalized growth,"locus YDL134C, strain PPH21, stronger effect = lower value",1.01
same,normalized growth,"locus YDR150W, strain NUM1, stronger effect = lower value",0.938
same,normalized growth,"locus YEL061C, strain CIN8, stronger effect = lower value",1.03
same,normalized growth,"locus YGR078C, strain PAC10, stronger effect = lower value",0.985
same,normalized growth,"locus YHR030C, strain SLT2, stronger effect = lower value",0.83
same,normalized growth,"locus YHR087W, strain rtc3, stronger effect = lower value",1.02
same,normalized growth,"locus YJL187C, strain SWE1, stronger effect = lower value",1
same,normalized growth,"locus YJR043C, strain POL32, stronger effect = lower value",0.96
same,normalized growth,"locus YJR075W, strain HOC1, stronger effect = lower value",0.977
same,normalized growth,"locus YKL190W, strain CNB1, stronger effect = lower value",1
same,normalized growth,"locus YLR039C, strain RIC1, stronger effect = lower value",0.595 (active)
same,normalized growth,"locus YLR058C, strain SHM2 (second series), stronger effect = lower value",0.987
same,normalized growth,"locus YLR085C, strain ARP6, stronger effect = lower value",0.901
same,normalized growth,"locus YLR262C, strain YPT6, stronger effect = lower value",0.513 (active)
same,normalized growth,"locus YML094W, strain GIM5, stronger effect = lower value",0.921
same,normalized growth,"locus YMR219W, strain ESC1, stronger effect = lower value",0.995
same,normalized growth,"locus YMR263W, strain SAP30, stronger effect = lower value",0.974
same,normalized growth,"locus YNL153C, strain GIM3, stronger effect = lower value",1
same,normalized growth,"locus YNL298W, strain CLA4 (second series), stronger effect = lower value",1.02
same,normalized growth,"locus YNL322C, strain KRE1, stronger effect = lower value",0.971
same,normalized growth,"locus YNR030W, strain Alg12, stronger effect = lower value",0.989
same,normalized growth,"locus YPL055C, strain LGE1, stronger effect = lower value",0.978
same,normalized growth,"locus YPL241C, strain CIN2, stronger effect = lower value",0.945
same,normalized growth,"locus YPR135W, strain CTF4, stronger effect = lower value",0.941
